# Inconclusive results are not listed. Entries that show only a call come without a potency. Active and inactive are the calls of the source. The call rests on the fitted dose curve; in most records, active means well fitted cell-killing curve with a large enough effect; inconclusive means small, poorly fitted or top-dose-only effect; inactive means no such curve, though single readings can be large or run the other way.
# Experiment: qHTS of pediatric cancer cell lines to identify multiple opportunities for drug repurposing: Primary screen for MG 63 (6-TG R) cells (AID 1347105); further: nearly all actives have a fitted effect of over 50% in size
# Details: MG 63 (6-TG R) viability, CellTiter-Glo, 48 h; series mostly up to 46 µM
# Text: Drug repurposing or repositioning has been offered as a strategy for drug development in oncology programs. This approach has special potential for childhood cancers and other rare or orphan diseases, where the expected return on new drug development has been a disincentive to pharmaceuticals. […] In this project we exploit the poly-pharmacology of drugs to discover new indications via phenotypic screening of a panel of 19 well-characterized cell lines derived from solid tumors seen in children and adolescents. The goal is to identify approved drugs with previously unrecognized anticancer properties that has the potential to reveal new mechanisms and biological processes involved in carcinogenesis or drug resistance. We employed a titration-based paradigm (quantitative high-throughput screening or qHTS), where all compounds were tested at multiple concentrations for their effect on cell viability. Concentration-response curves (CRCs) were derived directly from the primary screen, and both potency and efficacy values were used to identify compounds with robust bioactivity profiles. We screened the NIH Chemical Genomics Center (NCGC) Pharmaceutical Collection (NPC) and Mechanism Interrogation Plate (MIPE) small molecule collections of approved and investigational compounds against these cell lines; and measured metabolically active cells after 48 hours of compound treatment as a proxy for cell viability. […] Assay Submitter: Nathalia J. Martinez, National Center for Advancing Translational Sciences, National Institutes of Health, Rockville, MD, USA; email: natalia.martinez@nih.gov Shen, M et al. Quantitative high-throughput phenotypic screening of pediatric cancer cell lines identifies multiple opportunities for drug repurposing. Oncotarget 2017 Dec 19;9(4):4758-4772. PMID 29435139.
# The cells were obtained from University of North Carolina (UNC), Pediatric Preclinical Testing Program (PPT), and Coriell Institute (CI). qHTS cell viability assay: Cells were assayed in growth media at a density of 500-1,000 cells/well. Five microliters of cells were dispensed into 1,536-well, white, solid-bottom, TC-treated plates (Greiner Bio One) using a multidrop dispenser and incubated at 37 degrees C, 5% CO2, under a humidified atmosphere for 5 hours. Twenty-three nanoliters of compounds and controls (neutral control DMSO or positive control bortezomib at final concentration of 2.3 µM) were subsequently transferred by Kalypsys pintool. For primary screens, the MIPE collection was tested at 11-point dilutions (final concentrations range from 0.78 nM to 46 µM) and the NPC collection at 8-point dilutions (final concentrations range from 0.59 nM to 46 µM). Compounds tested in follow-up screens were assayed at 11-point dilutions. Cells were incubated for 48 hours, followed by addition of 3 µL of CellTiter-Glo (Promega). After a 15 min incubation at room temperature, samples were analyzed for luminescence intensity using a ViewLux High-throughput CCD imager equipped with clear filters.
# Potency means the concentration at half of the fitted maximal effect.
row,SMILES,Potency
1,CCOC(C(=O)OCCN(C)C)(c1ccccc1)c1ccccc1,inactive
2,CCN(CC)C(C)C(=O)c1ccccc1 (stereo not given),inactive
3,CC(=O)OC1(c2ccccc2)CCN(CCc2ccccc2)CC1,inactive
4,ClCc1cccc(Cl)c1,inactive
5,CC[C@H]1C[C@H]2[C@@H]3CCC4=CC(=O)CC[C@@H]4[C@H]3CC[C@]2(C)[C@H]1O,inactive
6,CC(C)[N+](C)(CCC(C(N)=O)(c1ccccc1)c1ccccc1)C(C)C,inactive
7,Oc1ccc2[nH]cc(CCCCN3CC=C(c4ccccc4)CC3)c2c1,inactive
8,C[C@]12CC[C@H]3[C@@H](CC=C4C[C@@H](O)CC[C@@]43C)[C@@H]1CC[C@@H]2O,inactive
9,CNC(C)Cc1ccc2c(c1)OCO2 (stereo not given),inactive
10,CC(C(O)c1ccccc1)N(C)C/C=C/c1ccccc1 (stereo not given),inactive
11,C[N+]1(CCC(C(N)=O)(c2ccccc2)c2ccccc2)CCCCC1,inactive
12,CN1CCC(N(Cc2ccccc2)c2ccccc2)CC1,inactive
13,CC(C)(C)OC(=O)c1ncn2c1[C@@H]1CCCN1C(=O)c1c(Br)cccc1-2,inactive
14,CC#C[C@]1(O)CC[C@H]2[C@@H]3C[C@H](C)C4=CC(=O)CC[C@]4(C)[C@H]3CC[C@@]21C,inactive
15,CC(Cc1ccc2c(c1)OCO2)NO (stereo not given),inactive
16,CN(C)CCc1c[nH]c2ccccc12,inactive
17,NC(=O)OCCCc1ccccc1,inactive
18,C=CC[C@]1(O)CC[C@H]2[C@@H]3CCC4=CC(=O)CCC4=C3C=C[C@@]21C,inactive
19,C[C@@H]1CC[C@H]2[C@@H](C)C(=O)O[C@@H]3O[C@@]4(C)CC[C@@H]1[C@]32OO4,inactive
20,O=C(O)Cc1ccccc1,inactive

row,SMILES,Potency
1,O=C(CBr)Nc1ccc(Cl)cc1C(=O)c1ccccc1F,inactive
2,Cc1c(Cl)c(=O)oc2cc(OP(=O)(OCCCl)OCCCl)ccc12,inactive
3,C[N+]1(C)[C@@H]2CC[C@H]1CC(OC(=O)C(CO)c1ccccc1)C2 (stereo not given in full),inactive
4,Cc1nnc2n1-c1sc(CCC(=O)N3CCOCC3)cc1C(c1ccccc1Cl)=NC2,inactive
5,OC(O)C(Cl)(Cl)Cl,inactive
6,CCOC(=O)C(c1c(O)c2ccccc2oc1=O)c1c(O)c2ccccc2oc1=O,inactive
7,CN1C2CCC(C)(C)C1CC(OC(=O)C(O)(c1cccs1)c1cccs1)C2 (stereo not given),inactive
8,O=C(N[C@H]1N=C(c2ccccc2F)c2cccc3c2N(CC3)C1=O)c1cc2ccccc2[nH]1,inactive
9,CC(Cc1ccccc1)NCc1ccccc1Cl (stereo not given),inactive
10,CCOC(=O)c1ncn2c1CN(C)C(=O)c1c(I)cccc1-2,inactive
11,C[C@H]1C(=O)O[C@@H]2CCN3CC=C(COC(=O)[C@](C)(O)[C@]1(C)O)[C@H]23,inactive
12,COc1cc(CC#N)cc(OC)c1OC,inactive
13,O=C(O)c1nn(Cc2ccc(Cl)cc2Cl)c2ccccc12,inactive
14,CCC1(CC)C(=O)NC(=O)NC1=O,inactive
15,COP(=S)(OC)Oc1ccc(Sc2ccc(OP(=S)(OC)OC)cc2)cc1,inactive
16,OC(c1ccccc1)(c1ccccc1)C1CCNCC1,inactive
17,Cc1ccc([N+](=O)[O-])[c]2c1[O][Hg]2,1330 nM (active)
18,CNC(=O)Oc1cccc2ccccc12,inactive
19,C[C@]12CC[C@H]3[C@@H](CCC4=CC(=O)CC[C@@H]43)[C@@H]1CC[C@@H]2O,inactive
20,CN(C)CCc1c[nH]c2ccc(O)cc12,inactive
